Assay results reported in PubChem BioAssay (NCI).
This is part of a sample that, as a whole, favours compounds with a hit. Of some 79,000 tested, about 15% had one in any assay. A number with no mark means an inactive call. Activity calls are given as the source filed them. No stated cut-off is given here; in the data, active means growth inhibition above about 70%; inactive means the rest.

Assays:
[1] = NCI Yeast Anticancer Drug Screen. Data for the rad50 strain (AID 155);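 further: 0% = growth of vehicle-only cultures of the same strain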; conditions: S. cerevisiae rad50 strain growth inhibition; at 50.0 µM; active compounds read high
In short: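 Compounds were tested on a yeast strain with an engineered DNA damage repair alteration; the reported value is growth inhibition normalised to vehicle treatment.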

[2] = NCI Yeast Anticancer Drug Screen. Data for the mec2-1 strain (AID 157); conditions: S. cerevisiae mec2-1 strain, at 50.0 µM, active compounds read high
In short: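 mec2-1 yeast strain, carrying an alteration in DNA damage repair or cell cycle control, was exposed to compounds; growth inhibition was measured relative to vehicle-treated controls.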

[3] = NCI Yeast Anticancer Drug Screen. Data for the sgs1 mgt1 strain (AID 161);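 further: 0% = growth of cultures given vehicle only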; conditions: S. cerevisiae sgs1 mgt1 strain, at 50.0 µM, active compounds read high
In short: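 Growth of a repair-deficient yeast mutant was monitored after compound treatment and expressed as inhibition relative to vehicle-treated cultures.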

[4] = NCI Yeast Anticancer Drug Screen. Data for the cln2 rad14 strain (AID 165);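 further: 0% = growth equal to vehicle treated cultures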; conditions: S. cerevisiae cln2 rad14 strain, at 50.0 µM, active compounds read high
In short: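 Yeast carrying cln2 and rad14 alterations (cell cycle control and DNA damage repair) were exposed to compounds. Growth inhibition was measured against vehicle-treated controls.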

[5] = NCI Yeast Anticancer Drug Screen. Data for the bub3 strain (AID 167); conditions: S. cerevisiae bub3 mutant strain, at 50.0 µM, active compounds read high
In short: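 Growth of a checkpoint-deficient yeast mutant is measured after compound exposure. Values represent inhibition relative to vehicle.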

[6] = NCI Yeast Anticancer Drug Screen. Data for the mlh1 rad18 strain (AID 175); conditions: S. cerevisiae mlh1 rad18 strain growth inhibition; at 50.0 µM; active compounds read high
In short: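 Growth inhibition of the yeast strain was measured after compound exposure and expressed relative to vehicle-treated controls. The strain carries defined defects in DNA damage repair.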

SMILES | growth inhibition [1] | growth inhibition [2] | growth inhibition [3] | growth inhibition [4] | growth inhibition [5] | growth inhibition [6]
CCCCN1C(=O)C(CC(=O)OCC)SC1=S (stereo unspecified) | -8.35% | -28.7% | -19.9% | -7.8% | -18.2% | -14.3%
O=[N+]([O-])c1ccc(C2ON=C(c3ccccc3)N2C23CC4CC(CC(C4)C2)C3)cc1 (stereo unspecified) | -12.6% | -9% | -6.1% | 25.5% | -6.5% | -28.4%
Cc1nc2nc(NCCCN(C)C)nc(NCCCN(C)C)c2nc1C | 18.8% | 1.25% | 22.1% | 23.6% | 21.4% | 15.3%
CC(=O)OC1CCC2(C)C(CCC3C2CCC2(C)C3CCC2C(C)(C)O)C1 (stereo unspecified) | -2.2% | 0.3% | -16.4% | -9.15% | -2.45% | 20.6%
CCOC(=O)CC(C)(O)c1ccccc1 (stereo unspecified) | -12.2% | -0.55% | 23.4% | -17.4% | 12.3% | 0.15%
O=C(Nc1ccccc1C(F)(F)F)Oc1ccc(Cl)cc1Cc1ccccc1 | 99.4% (active) | 99.6% (active) | 99.7% (active) | 99.3% (active) | 99.2% (active) | 99.5% (active)
N.N.N.N.N.O=C([O-])c1nn[n-]n1.[Cl-].[Co+3] | -0.8% | -1.1% | 7.15% | 23.4% | 3.75% | -7.5%
COc1ccc(C(=O)c2ccc(Cl)s2)cc1 | 8.4% | -4.85% | 22.4% | -13.2% | 21% | 5.1%
Cc1c(Cl)cccc1NC(=O)Sc1ccc(C(C)(C)C)cc1 | 21.1% | 11.4% | 12.5% | 19.1% | 11.4% | 15.5%
C(/C=C/c1csnn1)=C\c1ccccc1 | 8.9% | 8.85% | -4.2% | 15.8% | 2.35% | 0.5%
CC(C)(O)/C=C\P(C)(=O)c1ccccc1 (stereo unspecified) | -30.9% | -21.9% | -4.7% | 9.85% | -32.5% | -31.4%
CC(C)(CO)C(O)C(=O)NCCO (stereo unspecified) | 14.8% | -0.15% | 6.05% | 5.15% | 3.3% | -10.4%
C=C1C(=O)O[C@@H]2[C@H]3[C@H](C)C(=O)C=C[C@]3(C)CC[C@@H]12 | 21.3% | -24.9% | 39% | 13.4% | 8.95% | -23.6%
CC(C)(C)C(=O)CC(=O)C(C)(C)C.[Cu] | -10.2% | -9.35% | -4.2% | -56.6% | -26.4% | 9.05%
C1Cc2nnnn2C1 | -7.4% | -20.1% | 0.9% | -2.85% | -7.95% | 12.6%
CN(C(=O)C12C3C4C1C1C2C3C41C(N)=O)C(C)(C)C (stereo unspecified) | 9.6% | 7.8% | 4.35% | 25.1% | 18.5% | -6.3%
Cc1ccc(S(=O)c2ccccc2[N+](=O)[O-])cc1 (stereo unspecified) | 4.85% | 9.45% | 1.7% | 22% | -0.6% | -2%
CCOC(=O)C(C)(C)C(=O)Nc1ccccc1 | 5.2% | -7.6% | -3.6% | 24.9% | 3.6% | 5.7%
CSc1nnc2c3ccccc3ccn12 | 4.9% | 11.6% | -2.25% | -3.3% | -14.1% | 52.5%
Cc1cccc(C(=O)O)c1-c1c(C)cccc1C(=O)O | 13.3% | -5.95% | -6.8% | 3.05% | 0.8% | 12.9%
O=C(O)CNC1=NCCN1 | -0.8% | 2.5% | -8.4% | -41.4% | -24.1% | -3.2%

SMILES | growth inhibition [1] | growth inhibition [2] | growth inhibition [3] | growth inhibition [4] | growth inhibition [5] | growth inhibition [6]
CCSc1n[nH]c(=O)nc1NN | -0.35% | -3.85% | -28.4% | -60% | -19.2% | -2.75%
COC(=O)C1=NC(=S)N=C(C(=O)OC)C1(C)C(=O)c1ccc(Cl)cc1 | -2.55% | 2.65% | -14.9% | 17.2% | 2.75% | 4.35%
O=c1c2c(-c3cc(-c4ccccc4)nc4[nH]n(-c5ccccc5)c(=O)c34)cc(-c3ccccc3)nc2[nH]n1-c1ccccc1 | 0.45% | -6.2% | 0.35% | -38.5% | 4.85% | -22.6%
CC1=NN(c2ccc(S(=O)(=O)O)cc2)C(=O)C1N=Nc1ccc(C)c(S(=O)(=O)Nc2ccccc2)c1 (stereo unspecified) | 5.95% | -17.9% | 8% | 15% | 5.45% | 10.8%
CCCCNC(C)(C)CSS(=O)(=O)O | -12.9% | -23.3% | -22.2% | -59.8% | 4.1% | -14.6%
Cc1ccc(S(=O)(=O)N/N=C/C(O)C(O)C(O)C(O)CO)cc1 (stereo unspecified) | 5.9% | -5.15% | -14.8% | -34.1% | -8.45% | 12.3%
Nc1ncnc2nc(N=Nc3ccc(S(=O)(=O)O)cc3)[nH]c12 | 4.25% | -21.1% | -1.2% | -23.4% | -6.35% | -6.75%
O=S(=O)(O)Cc1ccc(CS(=O)(=O)O)cc1 | 14.7% | -2.1% | -1.3% | -56.4% | -3.8% | -17%
N#C/C(=C\c1ccco1)C(=O)c1ccco1 | 19.4% | 15.1% | 28.2% | 13.8% | 38.7% | 34.6%
NCCNCCCNCCN | 7.85% | -2.4% | 7.95% | -2.45% | 27.4% | 6.45%
CNC(=O)NNC(=O)NC | -45.1% | -24.6% | -24.6% | -27.6% | -15.7% | -6.05%
Cc1nc(Nc2ccccc2)sc1C(=O)CC(=O)C(=O)NC12CC3CC(CC(C3)C1)C2 | 1.3% | 8.95% | 8.8% | -13.1% | 4.4% | -0.7%
CCOC(=O)CC[C@H](NC(=O)c1nc[nH]c1[N+](=O)[O-])C(=O)OCC | -17.8% | -36% | -44.4% | 8.9% | -7.35% | -34.4%
O=[N+]([O-])c1ccc(F)c(Cl)c1 | -10.7% | -25.1% | -1.6% | 4.55% | 9.3% | -7.25%
COC1(NS(=O)(=O)c2ccc(C)cc2)CC1 | -43.8% | -25.2% | -12.1% | -39.1% | 10.4% | -3.85%
CSCCC(N)C(=O)NCCS(=O)(=O)O (stereo unspecified) | -22.4% | 1% | 14.8% | -8% | 17.1% | 8.25%
CC(C)=NNC(=O)c1ccccc1CC(O)(c1ccccc1)c1ccccc1 | 22.1% | 5.25% | 10.2% | -35.6% | -24.4% | 15.2%
O=C(O)C(Oc1ccccc1)Oc1ccccc1 | -24.7% | -13.2% | -11.8% | 5.85% | 6.6% | -4.95%
COC(=O)c1sc2c(=O)c(C(=O)OC)c(C(=O)OC)sc2c(=O)c1C(=O)OC | 23.1% | 27.4% | 54.3% | -1.1% | 50.9% | 38.6%
CCC1=Nc2ccccc2C(c2ccccc2)NC1=O (stereo unspecified) | -2% | -19.7% | 4.5% | 6% | -9.65% | 24.9%
